PubChem BioAssay AID1159580 (chemical genetic matrix, 2015)
The whole screen tested about 5,500 compounds, of which about 2,000 (36%) were called active. About 18% were inconclusive and are not listed. No stated cut-off is given here; in the data, active means normalized growth mostly below about 0.91 (no sharp cut-off); inconclusive means no clear call, values can overlap the other calls; inactive means mostly above about 0.92. Some of the results follow.

Assay: chemical genetic growth profiling, strain panel (AID 1159580);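 further: tested at 20 µM; growth read once vehicle control cultures reached saturation at 30 °C; 1 = growth at the plate median or of vehicle wells; lower values mean less growth of the strain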
Details: growth OD
[1] = S. cerevisiae deletion strains, locus YAL013W, strain DEP1, active compounds read low
[2] = S. cerevisiae deletion strains, locus YBR229C, strain ROT2, active compounds read low
[3] = S. cerevisiae deletion strains, locus YDL101C, strain DUN1, active compounds read low
[4] = S. cerevisiae deletion strains, locus YDR150W, strain NUM1, active compounds read low
[5] = S. cerevisiae deletion strains, locus YEL061C, strain CIN8, active compounds read low
[6] = S. cerevisiae deletion strains, locus YGR078C, strain PAC10, active compounds read low
[7] = S. cerevisiae deletion strains, locus YHR030C, strain SLT2, active compounds read low
[8] = S. cerevisiae deletion strains, locus YHR087W, strain rtc3, active compounds read low
[9] = S. cerevisiae deletion strains, locus YJR043C, strain POL32, active compounds read low
[10] = S. cerevisiae deletion strains, locus YJR075W, strain HOC1, active compounds read low
[11] = S. cerevisiae deletion strains, locus YLR039C, strain RIC1, active compounds read low
[12] = S. cerevisiae deletion strains, locus YLR058C, strain SHM2 (second series), active compounds read low
[13] = S. cerevisiae deletion strains, locus YLR085C, strain ARP6, active compounds read low
[14] = S. cerevisiae deletion strains, locus YLR262C, strain YPT6, active compounds read low
[15] = S. cerevisiae deletion strains, locus YML094W, strain GIM5, active compounds read low
[16] = S. cerevisiae deletion strains, locus YMR219W, strain ESC1, active compounds read low
[17] = S. cerevisiae deletion strains, locus YMR263W, strain SAP30, active compounds read low
[18] = S. cerevisiae deletion strains, locus YMR307W, strain GAS1, active compounds read low
[19] = S. cerevisiae deletion strains, locus YNL153C, strain GIM3, active compounds read low
[20] = S. cerevisiae deletion strains, locus YNL298W, strain CLA4 (second series), active compounds read low
[21] = S. cerevisiae deletion strains, locus YNL322C, strain KRE1, active compounds read low
[22] = S. cerevisiae deletion strains, locus YNR030W, strain Alg12, active compounds read low
[23] = S. cerevisiae deletion strains, locus YPL055C, strain LGE1, active compounds read low
[24] = S. cerevisiae deletion strains, locus YPL241C, strain CIN2, active compounds read low
[25] = S. cerevisiae deletion strains, locus YPR135W, strain CTF4, active compounds read low
[26] = S. cerevisiae deletion strains, locus YCL061C, strain MRC1, active compounds read low
[27] = S. cerevisiae deletion strains, locus YGR229C, strain SMI1, active compounds read low
[28] = S. cerevisiae deletion strains, locus YJL187C, strain SWE1, active compounds read low
[29] = S. cerevisiae deletion strains, locus YKL190W, strain CNB1, active compounds read low

Measured: normalized growth

Cc1cccc(NCN2C(=O)CCC2=O)n1
active: [11] 0.643 | [14] 0.572
inactive: [1] 0.968 | [2] 0.996 | [3] 0.956 | [4] 0.959 | [5] 0.982 | [6] 0.965 | [7] 0.821 | [8] 1.06 | [9] 0.972 | [10] 0.987 | [12] 0.97 | [13] 0.95 | [15] 0.932 | [16] 0.992 | [17] 1.01 | [18] 1.22 | [19] 0.98 | [20] 0.938 | [21] 0.983 | [22] 0.977 | [23] 1 | [24] 0.96 | [25] 0.978

O=C1CCC(=O)N1CNc1ccccc1OC(F)(F)F
inactive: [1] 0.968 | [2] 0.994 | [26] 1.01 | [3] 0.963 | S. cerevisiae deletion strains, locus YDL134C, strain PPH21, active compounds read low 0.999 | [4] 1.02 | [5] 0.984 | [6] 0.996 | [27] 0.998 | [7] 1.04 | [8] 0.989 | [28] 1 | [9] 1 | [10] 0.997 | [29] 0.999 | [11] 0.991 | [12] 0.992 | [13] 1.02 | [14] 1.05 | [15] 1.02 | [16] 0.993 | [17] 1.03 | [18] 1.2 | S. cerevisiae deletion strains, locus YNL128W, strain TEP1, active compounds read low 0.993 | [19] 1.01 | [20] 0.971 | [21] 0.983 | [22] 1 | [23] 1.07 | [24] 1.02 | [25] 0.92

Cc1cccc(N2C(=O)C3C4C=CC(C4)C3C2=O)n1 (stereo unspecified)
inactive: [1] 0.994 | [2] 0.993 | [26] 0.985 | [3] 0.989 | [4] 0.987 | [5] 0.987 | [6] 1.01 | [7] 0.999 | [8] 0.971 | [28] 0.995 | [9] 1.01 | [10] 0.989 | [29] 0.991 | [11] 0.977 | [12] 0.992 | [13] 0.987 | [14] 0.998 | [15] 0.983 | [16] 0.992 | [17] 0.987 | [19] 1 | [20] 1.01 | [21] 1.01 | [22] 1 | [23] 0.991 | [24] 1.01 | [25] 1.03 | S. cerevisiae strains, strain wild type, active compounds read low 0.999

CC1=CC(C)(C)NC(=S)N1
inactive: [1] 1.01 | [2] 1.01 | [3] 1 | [4] 0.981 | [5] 1.01 | [6] 1 | [27] 1.02 | [7] 1.06 | [8] 1 | [9] 1 | [10] 1.01 | [29] 1.01 | [11] 1.01 | [12] 1 | [13] 0.984 | [14] 1.05 | [15] 0.996 | [16] 1 | [17] 1.02 | [19] 0.997 | [20] 1 | [21] 1.01 | [22] 1.01 | [23] 0.984 | [24] 1.03 | [25] 1.06

Oc1ccc(-n2nnnc2SCc2ccc(OC(F)(F)F)cc2)cc1
inactive: S. cerevisiae deletion strains, locus YAR019C, strain CDC15, active compounds read low 0.974 | S. cerevisiae deletion strains, locus YBL105C, strain PKC1, active compounds read low 0.971 | S. cerevisiae deletion strains, locus YBR135W, strain CKS1, active compounds read low 0.979 | S. cerevisiae deletion strains, locus YBR136W, strain MEC1, active compounds read low 0.975 | S. cerevisiae deletion strains, locus YBR160W, strain CDC28, active compounds read low 0.971 | S. cerevisiae deletion strains, locus YDL017W, strain CDC7, active compounds read low 0.982 | S. cerevisiae deletion strains, locus YDL028C, strain MPS1, active compounds read low 0.979 | [3] 0.988 | S. cerevisiae deletion strains, locus YDL108W, strain KIN28, active compounds read low 0.972 | S. cerevisiae deletion strains, locus YDL132W, strain cdc53, active compounds read low 0.984 | S. cerevisiae deletion strains, locus YDL214C, strain PRR2, active compounds read low 0.815 | S. cerevisiae deletion strains, locus YDR052C, strain DBF4, active compounds read low 0.984 | S. cerevisiae deletion strains, locus YDR054C, strain cdc34, active compounds read low 0.968 | S. cerevisiae deletion strains, locus YDR226W, strain ADK1, active compounds read low 0.98 | S. cerevisiae deletion strains, locus YDR477W, strain SNF1, active compounds read low 0.783 | S. cerevisiae deletion strains, locus YER123W, strain YCK3, active compounds read low 0.651 | S. cerevisiae deletion strains, locus YER133W, strain GLC7, active compounds read low 0.767 | S. cerevisiae deletion strains, locus YFL009W, strain cdc4, active compounds read low 0.975 | S. cerevisiae deletion strains, locus YFL029C, strain CAK1, active compounds read low 0.97 | S. cerevisiae deletion strains, locus YFR003C, strain YPI1, active compounds read low 0.98 | S. cerevisiae deletion strains, locus YFR019W, strain FAB1, active compounds read low 0.794 | S. cerevisiae deletion strains, locus YFR028C, strain CDC14, active compounds read low 0.97 | S. cerevisiae deletion strains, locus YGR040W, strain KSS1, active compounds read low 0.747 | S. cerevisiae deletion strains, locus YGR092W, strain DBF2, active compounds read low 0.663 | S. cerevisiae deletion strains, locus YHR079C, strain IRE1, active compounds read low 0.563 | S. cerevisiae deletion strains, locus YHR082C, strain KSP1, active compounds read low 0.617 | S. cerevisiae deletion strains, locus YHR205W, strain SCH9, active compounds read low 0.867 | S. cerevisiae deletion strains, locus YIL147C, strain SLN1, active compounds read low 0.984 | S. cerevisiae deletion strains, locus YJL095W, strain BCK1, active compounds read low 0.597 | S. cerevisiae deletion strains, locus YJL128C, strain PBS2, active compounds read low 0.932 | S. cerevisiae deletion strains, locus YJL157C, strain FAR1, active compounds read low 0.832 | S. cerevisiae deletion strains, locus YJR016C, strain ILV3, active compounds read low 0.977 | S. cerevisiae deletion strains, locus YJR066W, strain TOR1 (second series), active compounds read low 0.738 | S. cerevisiae deletion strains, locus YJR066W, strain TOR1, active compounds read low 0.647 | S. cerevisiae deletion strains, locus YKL067W, strain YNK1, active compounds read low 0.794 | S. cerevisiae deletion strains, locus YKL193C, strain SDS22, active compounds read low 0.978 | S. cerevisiae deletion strains, locus YKL203C, strain TOR2, active compounds read low 0.803 | S. cerevisiae deletion strains, locus YLR133W, strain CKI1, active compounds read low 0.835 | S. cerevisiae deletion strains, locus YLR403W, strain SFP1, active compounds read low 0.828 | S. cerevisiae deletion strains, locus YML070W, strain DAK1, active compounds read low 0.703 | S. cerevisiae deletion strains, locus YMR001C, strain CDC5, active compounds read low 0.97 | S. cerevisiae deletion strains, locus YMR205C, strain PFK2 (second series), active compounds read low 0.782 | S. cerevisiae deletion strains, locus YMR277W, strain FCP1, active compounds read low 0.981 | S. cerevisiae deletion strains, locus YNL006W, strain LST8, active compounds read low 0.981 | S. cerevisiae deletion strains, locus YNL020C, strain ARK1, active compounds read low 0.805 | S. cerevisiae deletion strains, locus YNL161W, strain CBK1, active compounds read low 0.976 | S. cerevisiae deletion strains, locus YNL183C, strain NPR1, active compounds read low 0.635 | S. cerevisiae deletion strains, locus YNL207W, strain RIO2, active compounds read low 0.97 | S. cerevisiae deletion strains, locus YNL222W, strain SSU72, active compounds read low 0.966 | S. cerevisiae deletion strains, locus YNL307C, strain MCK1 (second series), active compounds read low 0.791 | S. cerevisiae deletion strains, locus YOL078W, strain AVO1, active compounds read low 0.978 | S. cerevisiae deletion strains, locus YOL136C, strain PFK27, active compounds read low 0.75 | S. cerevisiae deletion strains, locus YOR061W, strain CKA2, active compounds read low 0.772 | S. cerevisiae deletion strains, locus YOR119C, strain RIO1, active compounds read low 0.806 | S. cerevisiae deletion strains, locus YOR329C, strain SCD5, active compounds read low 0.986 | S. cerevisiae deletion strains, locus YPL031C, strain PHO85, active compounds read low 0.725 | S. cerevisiae deletion strains, locus YPL209C, strain IPL1, active compounds read low 0.977 | S. cerevisiae deletion strains, locus YPR025C, strain CCL1, active compounds read low 0.975 | S. cerevisiae deletion strains, locus YPR106W, strain ISR1, active compounds read low 0.971 | S. cerevisiae deletion strains, locus YPR111W, strain DBF20, active compounds read low 0.967 | S. cerevisiae deletion strains, strain NNK1, active compounds read low 0.979 | S. cerevisiae deletion strains, strain TSCII, active compounds read low 0.983
active: S. cerevisiae deletion strains, locus YGR052W, strain FMP48, active compounds read low 0.577 | [7] 0.554 | S. cerevisiae deletion strains, locus YKL048C, strain ELM1, active compounds read low 0.635 | S. cerevisiae deletion strains, locus YKL101W, strain HSL1, active compounds read low 0.716 | S. cerevisiae deletion strains, locus YLR113W, strain HOG1, active compounds read low 0.523 | S. cerevisiae deletion strains, locus YOR231W, strain MKK1, active compounds read low 0.509 | S. cerevisiae deletion strains, locus YPL153C, strain RAD53, active compounds read low 0.599 | S. cerevisiae deletion strains, locus YPL204W, strain HRR25, active compounds read low 0.622 | S. cerevisiae deletion strains, locus YPL256C, strain CLN2, active compounds read low 0.467
